Screens: PubChem, The Scripps Research Institute Molecular Screening Center
HTR5A inv ag = HTR5A inverse agonists in luminescence cell assay, primary screen, counter-screen for OPRM1-OPRD1 heterodimer inverse agonist project, full-deck HTS; inhibition, % at 9.3 µM; HTR5A cell line, inverse agonism; AID 504634, 2011; 0.083% of 340,000 active; in the data active = inhibition mostly above about 23%, no sharp cut-off; inactive = mostly below about 18%
Target sequence (P47898 whole entry, looked up): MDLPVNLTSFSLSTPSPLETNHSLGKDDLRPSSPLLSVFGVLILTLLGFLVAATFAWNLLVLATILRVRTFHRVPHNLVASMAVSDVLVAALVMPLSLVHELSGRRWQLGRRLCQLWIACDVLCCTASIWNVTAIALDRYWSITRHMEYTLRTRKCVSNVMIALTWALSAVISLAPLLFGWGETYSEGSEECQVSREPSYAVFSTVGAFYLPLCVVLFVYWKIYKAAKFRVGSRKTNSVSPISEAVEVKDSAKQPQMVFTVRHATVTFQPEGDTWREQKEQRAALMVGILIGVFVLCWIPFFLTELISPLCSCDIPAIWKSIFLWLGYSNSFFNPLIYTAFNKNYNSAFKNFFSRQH
OPRM1-OPRD1 inv = inverse agonists of MOR-DOR heterodimerization, primary screen, cell-based, luminescence; Mu-type opioid receptor (Homo sapiens) + Delta-type opioid receptor (Homo sapiens), …; cell-based MOR-DOR heterodimer luminescence, inverse agonism; inhibition, % at 9.3 µM; 0.21% of 340,000 active; in the data active = inhibition above about 22%, passing the limit was not always enough
HTR5A ag ctr = HTR5A agonists in luminescence cell assay, primary screen, counter-screen for OPRM1-OPRD1 heterodimer agonist project, full-deck HTS | 5-hydroxytryptamine receptor 5A (Homo sapiens), P47898 | cell-based | activation, % at 9.3 µM | 0.61% of 340,000 active | AID 504692, 2011; in the data active = activation mostly above about 9.5%, no sharp cut-off; inactive = mostly below about 7.6%
MOR-DOR ag-1 = agonists of OPRM1-OPRD1 heterodimerization, primary screen, cell-based, luminescence; activation, % at 9.3 µM; AID 504326, 2011; Mu-type opioid receptor (Homo sapiens) + Delta-type opioid receptor (Homo sapiens), …; cells; 0.3% of 340,000 active
HTR2A ag = mouse Htr2a agonists via beta-arrestin recruitment, primary screen, cell-based, luminescence; 5-hydroxytryptamine receptor 2A (Mus musculus), P35363; CHO-K1 mHTR2A beta-arrestin complementation; percent of 30 µM serotonin response; activation, % at 7.6 µM; 0.66% of 360,000 active;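 active = activation above a run cutoff, the mean activation of all tested compounds plus 3 SD, cut at about 14% in these data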
MOR-DOR ag-2 = OPRM1-OPRD1 heterodimerization promoters, counter-screen for HTR5A agonist project, cell-based, luminescence | shares compounds with HTR5A ag ctr | U2OS counter-screen cells, complementation luminescence, 3 h | activation, % at 9.3 µM | 13% of 800 active | AID 504913, 2011
HTR5A ag confirm = HTR5A agonists, retest of hits, confirmation, cell-based, luminescence; shares compounds with HTR5A ag ctr; HTR5A agonist cell assay; activation, % at 9.3 µM; 17% of 800 active; in the data active = activation above about 17%
A number is an active result. Compounds with a hit are over-represented: about 1.6% of the library has one in this group of screens. Cut-off read from the data, not from the text of the source, unless noted: active = activation above about 18%; inactive = the rest.

How did Fc1ccc(N2CCN(C(=S)NCc3ccco3)CC2)cc1 do in these assays?
HTR5A inv ag: inactive; OPRM1-OPRD1 inv: inactive; HTR5A ag ctr: inactive; MOR-DOR ag-1: inactive; HTR2A ag: inactive

How did COC(=O)C1=C(C)N(c2cc(Cl)cc(Cl)c2)C(=O)C1 do in these assays?
HTR5A inv ag: inactive; OPRM1-OPRD1 inv: inactive; HTR5A ag ctr: 15.3; MOR-DOR ag-1: inactive; HTR2A ag: inactive; MOR-DOR ag-2: inactive; HTR5A ag confirm: inactive

Results for O=c1c2cc(Br)ccc2[nH]c(=S)n1Cc1ccccc1 ?
HTR5A inv ag: inactive; OPRM1-OPRD1 inv: inactive; HTR5A ag ctr: inactive; MOR-DOR ag-1: inactive; HTR2A ag: inactive

Results for COc1ccc(C(=O)N/N=C/c2cc(Br)ccc2O)cc1OC ?
HTR5A inv ag: inactive; OPRM1-OPRD1 inv: inactive; HTR5A ag ctr: 17.4; MOR-DOR ag-1: inactive; HTR2A ag: inactive; MOR-DOR ag-2: inactive; HTR5A ag confirm: inactive

How did COc1ccc(C(=O)Cc2cc3cccc(OC)c3oc2=O)cc1 do in these assays?
HTR5A inv ag: inactive; OPRM1-OPRD1 inv: inactive; HTR5A ag ctr: inactive; MOR-DOR ag-1: inactive; HTR2A ag: inactive

What do the screens show for `Cc1ccc(S(=O)(=O)NNC(=O)Nc2cccc(C)c2C)c(C)c1`?
HTR5A inv ag: inactive; OPRM1-OPRD1 inv: inactive; HTR5A ag ctr: inactive; MOR-DOR ag-1: inactive; HTR2A ag: inactive

What do the screens show for `CCOc1ccccc1NC(=S)N(CCOC)C1CCN(C(C)=O)CC1`?
HTR5A inv ag: inactive; OPRM1-OPRD1 inv: inactive; HTR5A ag ctr: 14.7; MOR-DOR ag-1: inactive; HTR2A ag: inactive; MOR-DOR ag-2: inactive; HTR5A ag confirm: inactive

Results for CCOc1ccc2nc(NC3=NC(c4ccc(OC)cc4)CC(=O)N3)nc(C)c2c1 (stereo not drawn) ?
HTR5A inv ag: inactive; OPRM1-OPRD1 inv: inactive; HTR5A ag ctr: inactive; MOR-DOR ag-1: inactive; HTR2A ag: inactive

Results for COc1ccc(N2C(=O)CCC(C(=O)O)C2c2ccc(F)cc2)cc1 (stereo not drawn) ?
HTR5A inv ag: inactive; OPRM1-OPRD1 inv: inactive; HTR5A ag ctr: 16.5; MOR-DOR ag-1: inactive; HTR2A ag: inactive; MOR-DOR ag-2: inactive; HTR5A ag confirm: inactive

What do the screens show for `Cc1ccccc1NS(=O)(=O)c1ccc(OCC(=O)N2CCCCC2)cc1`?
HTR5A inv ag: inactive; OPRM1-OPRD1 inv: inactive; HTR5A ag ctr: inactive; MOR-DOR ag-1: inactive; HTR2A ag: inactive

How did O=C1NC[C@@H](CCCCN2C[C@H](Cc3ccccc3)N(Cc3ccccc3)C(=O)C2=O)N(Cc2ccccc2)C1=O do in these assays?
HTR2A ag: inactive

How did O=C(Nc1ccccc1C(=O)O)c1ccccc1 do in these assays?
HTR5A inv ag: inactive; OPRM1-OPRD1 inv: inactive; HTR5A ag ctr: inactive; MOR-DOR ag-1: inactive; HTR2A ag: inactive

Results for Clc1ccc(CN2C3=NCCCN3c3ccccc32)cc1 ?
HTR5A inv ag: inactive; OPRM1-OPRD1 inv: inactive; HTR5A ag ctr: inactive; MOR-DOR ag-1: inactive; HTR2A ag: inactive

What do the screens show for `CN(C)CCCN(C(=O)CCOc1ccccc1)c1nc2ccc(F)cc2s1`?
HTR5A inv ag: inactive; OPRM1-OPRD1 inv: inactive; HTR5A ag ctr: 17.6; MOR-DOR ag-1: inactive; HTR2A ag: inactive; MOR-DOR ag-2: inactive; HTR5A ag confirm: inactive

Results for COc1cccc(CNC(=O)CCc2nnc3ccc(NCCCN4CCCC4=O)nn23)c1 ?
HTR5A inv ag: inactive; OPRM1-OPRD1 inv: inactive; HTR5A ag ctr: 17.4; MOR-DOR ag-1: inactive; HTR2A ag: inactive; MOR-DOR ag-2: inactive; HTR5A ag confirm: inactive

What do the screens show for `CC(=O)C1=C(C)NC(C)=C(C(C)=O)C1c1ccc(-c2ccccc2Cl)o1`?
HTR5A inv ag: inactive; OPRM1-OPRD1 inv: inactive; HTR5A ag ctr: 23.1; MOR-DOR ag-1: inactive; HTR2A ag: inactive; MOR-DOR ag-2: inactive; HTR5A ag confirm: inactive

What do the screens show for `CCOC(=O)c1c(C)oc2c1c(C=NCCO)c(O)c1ccccc12`?
HTR5A inv ag: inactive; OPRM1-OPRD1 inv: inactive; HTR5A ag ctr: 16.5; MOR-DOR ag-1: inactive; HTR2A ag: inactive; MOR-DOR ag-2: inactive; HTR5A ag confirm: inactive
